Data published in PMC8384837, “Expanding the binding specificity for RNA recognition by a PUF domain”.

Target: PUM1 PUF domain R5-FHS (Homo sapiens, UniProt Q14671 828-1176, C1007F;R1008H;Q1011S)
Assay: yeast three-hybrid, YBZ-1, SC-Leu-His + 0.5 mM 3-AT, 4 days
Settings: tags: N-Gal4 AD-HA kept; label: inside an RPR1-promoter hybrid RNA with tandem MS2 sites; ssRNA
Procedure, shortened: (§1)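 Pumilio-1 PUF domain libraries, randomized at the three base-contacting residues of each repeat, were co-expressed with matching RNA elements from a centromeric plasmid in strain YBZ-1, which carries a LexA–MS2 coat fusion and a HIS3 reporter. Transformants grew for four days on SC-Leu (input) or on SC-Leu-His + 0.5 mM 3-AT (selection), and the repeat regions were PCR-amplified and Illumina-sequenced. The interaction score is the log change in variant frequency from input to selection. That logarithm is base 2, with a pseudocount of 1 where a variant was absent.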

Chain of PUM1 PUF domain R5-FHS (Q14671 828-1176 C1007F/R1008H/Q1011S): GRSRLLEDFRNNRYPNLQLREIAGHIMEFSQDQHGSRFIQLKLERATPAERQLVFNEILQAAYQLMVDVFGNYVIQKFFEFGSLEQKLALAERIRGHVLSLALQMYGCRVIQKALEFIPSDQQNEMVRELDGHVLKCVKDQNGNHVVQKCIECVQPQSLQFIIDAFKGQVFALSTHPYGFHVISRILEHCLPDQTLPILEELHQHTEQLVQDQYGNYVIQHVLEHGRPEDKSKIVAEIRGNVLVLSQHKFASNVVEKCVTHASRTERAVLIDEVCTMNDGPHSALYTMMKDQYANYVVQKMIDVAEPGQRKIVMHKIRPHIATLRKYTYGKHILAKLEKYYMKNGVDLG

Question: How did the binding signal turn out when “GGCUAGAACUAGUGGAUCCCCCGGCGCCCGGCGGCUCGAGCCCGGGUAAGUGUUAAUAGUCUGCAUGCCGCCGGGCGCCAUGCCUGCAGGUCGACUCUAGAAAACAUG” was run?
Answer: 0.94 log2 enrichment (interaction score)

Question: Which binding signal does the source give for “GGCUAGAACUAGUGGAUCCCCCGGCGCCCGGCGGCUCGAGCCCGGGUAAGUGUGAAUAGUCUGCAUGCCGCCGGGCGCCAUGCCUGCAGGUCGACUCUAGAAAACAUG” here?
Answer: 2.39 log2 enrichment (interaction score)

Question: “GGCUAGAACUAGUGGAUCCCCCGGCGCCCGGCGGCUCGAGCCCGGGUAAGUGUCAAUAGUCUGCAUGCCGCCGGGCGCCAUGCCUGCAGGUCGACUCUAGAAAACAUG” was tested. Which binding signal did it give?
Answer: 1.75 log2 enrichment (interaction score)

Question: How did the binding signal turn out when “GGCUAGAACUAGUGGAUCCCCCGGCGCCCGGCGGCUCGAGCCCGGGUAAGUGUAAAUAGUCUGCAUGCCGCCGGGCGCCAUGCCUGCAGGUCGACUCUAGAAAACAUG” was run?
Answer: 2.12 log2 enrichment (interaction score)

Target: PUM1 PUF domain R3-LWR (Homo sapiens, UniProt Q14671 828-1176, C935L;R936W;Q939R)
Sequence (Q14671 828-1176 C935L/R936W/Q939R): as the sequence (Q14671 828-1176 C1007F/R1008H/Q1011S) above, with C108L, R109W, Q112R, F180C, H181R, S184Q counted along it
Assay: as above
Settings: tags: N-Gal4 AD-HA kept; label: inside an RPR1-promoter hybrid RNA with tandem MS2 sites; ssRNA
Procedure, shortened: as §1

Question: Which binding signal does the source give for “GGCUAGAACUAGUGGAUCCCCCGGCGCCCGGCGGCUCGAGCCCGGGUAAGUGUAAUUAGUCUGCAUGCCGCCGGGCGCCAUGCCUGCAGGUCGACUCUAGAAAACAUG” here?
Answer: 4.17 log2 enrichment (interaction score)

Question: For “GGCUAGAACUAGUGGAUCCCCCGGCGCCCGGCGGCUCGAGCCCGGGUAAGUGUAAGUAGUCUGCAUGCCGCCGGGCGCCAUGCCUGCAGGUCGACUCUAGAAAACAUG”, which binding signal is on record?
Answer: 5.5 log2 enrichment (interaction score)

Question: Which binding signal does the source give for “GGCUAGAACUAGUGGAUCCCCCGGCGCCCGGCGGCUCGAGCCCGGGUAAGUGUAAAUAGUCUGCAUGCCGCCGGGCGCCAUGCCUGCAGGUCGACUCUAGAAAACAUG” here?
Answer: 2.03 log2 enrichment (interaction score)

Target: PUM1 PUF domain R3-LWA (Homo sapiens, UniProt Q14671 828-1176, C935L;R936W;Q939A)
Sequence (Q14671 828-1176 C935L/R936W/Q939A): as the sequence (Q14671 828-1176 C1007F/R1008H/Q1011S) above, with C108L, R109W, Q112A, F180C, H181R, S184Q counted along it
Assay: as above
Settings: tags: N-Gal4 AD-HA kept; label: inside an RPR1-promoter hybrid RNA with tandem MS2 sites; ssRNA
Procedure, shortened: as §1

Question: How did the binding signal turn out when “GGCUAGAACUAGUGGAUCCCCCGGCGCCCGGCGGCUCGAGCCCGGGUAAGUGUAAUUAGUCUGCAUGCCGCCGGGCGCCAUGCCUGCAGGUCGACUCUAGAAAACAUG” was run?
Answer: 4.71 log2 enrichment (interaction score)

Question: Which binding signal does the source give for “GGCUAGAACUAGUGGAUCCCCCGGCGCCCGGCGGCUCGAGCCCGGGUAAGUGUAAGUAGUCUGCAUGCCGCCGGGCGCCAUGCCUGCAGGUCGACUCUAGAAAACAUG” here?
Answer: 5.58 log2 enrichment (interaction score)

Question: “GGCUAGAACUAGUGGAUCCCCCGGCGCCCGGCGGCUCGAGCCCGGGUAAGUGUAAAUAGUCUGCAUGCCGCCGGGCGCCAUGCCUGCAGGUCGACUCUAGAAAACAUG” was tested. Which binding signal did it give?
Answer: 2.61 log2 enrichment (interaction score)

Target: PUM1 PUF domain R4-ARC (Homo sapiens, UniProt Q14671 828-1176, N971A;H972R;Q975C)
Sequence (Q14671 828-1176 N971A/H972R/Q975C): as the sequence (Q14671 828-1176 C1007F/R1008H/Q1011S) above, with N144A, H145R, Q148C, F180C, H181R, S184Q counted along it
Assay: as above
Settings: tags: N-Gal4 AD-HA kept; label: inside an RPR1-promoter hybrid RNA with tandem MS2 sites; ssRNA
Procedure, shortened: as §1

Question: “GGCUAGAACUAGUGGAUCCCCCGGCGCCCGGCGGCUCGAGCCCGGGUAAGUGUACAUAGUCUGCAUGCCGCCGGGCGCCAUGCCUGCAGGUCGACUCUAGAAAACAUG” was tested. Which binding signal did it give?
Answer: 0.97 log2 enrichment (interaction score)

Question: How did the binding signal turn out when “GGCUAGAACUAGUGGAUCCCCCGGCGCCCGGCGGCUCGAGCCCGGGUAAGUGUAUAUAGUCUGCAUGCCGCCGGGCGCCAUGCCUGCAGGUCGACUCUAGAAAACAUG” was run?
Answer: 1.56 log2 enrichment (interaction score)

Question: Which binding signal does the source give for “GGCUAGAACUAGUGGAUCCCCCGGCGCCCGGCGGCUCGAGCCCGGGUAAGUGUAAAUAGUCUGCAUGCCGCCGGGCGCCAUGCCUGCAGGUCGACUCUAGAAAACAUG” here?
Answer: 5.53 log2 enrichment (interaction score)

Target: PUM1 PUF domain R3-GWA (Homo sapiens, UniProt Q14671 828-1176, C935G;R936W;Q939A)
Sequence (Q14671 828-1176 C935G/R936W/Q939A): as the sequence (Q14671 828-1176 C1007F/R1008H/Q1011S) above, with C108G, R109W, Q112A, F180C, H181R, S184Q counted along it
Assay: as above
Settings: tags: N-Gal4 AD-HA kept; label: inside an RPR1-promoter hybrid RNA with tandem MS2 sites; ssRNA
Procedure, shortened: as §1

Question: “GGCUAGAACUAGUGGAUCCCCCGGCGCCCGGCGGCUCGAGCCCGGGUAAGUGUAAUUAGUCUGCAUGCCGCCGGGCGCCAUGCCUGCAGGUCGACUCUAGAAAACAUG” was tested. Which binding signal did it give?
Answer: 1.14 log2 enrichment (interaction score)

Question: Which binding signal does the source give for “GGCUAGAACUAGUGGAUCCCCCGGCGCCCGGCGGCUCGAGCCCGGGUAAGUGUAAGUAGUCUGCAUGCCGCCGGGCGCCAUGCCUGCAGGUCGACUCUAGAAAACAUG” here?
Answer: 2.87 log2 enrichment (interaction score)

Question: With “GGCUAGAACUAGUGGAUCCCCCGGCGCCCGGCGGCUCGAGCCCGGGUAAGUGUAAAUAGUCUGCAUGCCGCCGGGCGCCAUGCCUGCAGGUCGACUCUAGAAAACAUG” as the sequence, how does the binding signal read?
Answer: 3.32 log2 enrichment (interaction score)
